# Data: ChEMBL document CHEMBL4513143, “CO-ADD screening of University of Natural Resources and Life (Austria) compounds”
# Results with a measured potency or affinity are listed apart.
# Key:
# [1] = system: Klebsiella pneumoniae; conditions: Concentration 32 ug.mL-1; ASSAY_TEST Inhibition of Bacterial Growth; detection method Absorption (OD600); MEDIA CAMHB; plate type 384well; NBS; CORNING #3640; time 18 hr
# [2] = system: Candida albicans; conditions: 32 ug/mL
# [3] = system: Cryptococcus neoformans; conditions: Concentration 32 ug.mL-1; ASSAY_TEST Inhibition of Fungal Growth; detection method Resazurin; Absorption (OD600-OD570); plate type 384well; NBS; CORNING #3640
smiles,measurement,setting,value
[N-]=[N+]=NC[C@H]1OC(O)[C@@H](O)[C@@H]1O (stereo partly drawn),Inhibition,[1],29.69%
same,Inhibition,[2],3.08%
same,Inhibition,[3],-7.43%
